The record followed here is PubChem BioAssay (NCATS).

Records with an inconclusive call do not appear. Entries that show only a call come without a potency. The source made the active and inactive calls. The call rests on the fitted dose curve; in most records, active means well fitted inhibition curve with a large enough effect; inconclusive means small, poorly fitted or top-dose-only effect, or effect the other way; inactive means flat fitted curve, though single readings scatter.
Potency means the concentration at half of the fitted maximal effect.

The test can be described thus: qHTS for Inhibitors of Plasmodium falciparum (GB4) proliferation (AID 504315). Further: nearly all actives have a fitted effect of over 50% in size. The conditions noted are these: P. falciparum GB4 in erythrocytes, SYBR Green DNA, 72 h; series mostly up to 6.7 µM. The text has this:
Plasmodium falciparum is a virulent malarial parasite that kills 1-2 million people worldwide each year. Malaria not only inflicts tremendous suffering and morbidity on the human population, but has dramatically influenced the course of civilization with profound sociological and economic implications (Shah, S. 2010). Transmitted by mosquitoes, the sporozoite form of the parasite enters the blood stream to infect hepatocytes, where they become merozoites that infect red blood cells (erythrocytes). Within erythrocytes, merozoites begin a […] cycle of growth and division, after which the parasite is released to infect new red blood cells. Gametocytes, which form within erythrocytes as well, circulate in the bloodstream and are ingested by the mosquito, thereby completing the life cycle (see CDC website). To profile malarial lines for differential chemical responses and to identify inhibitors of malarial growth, an assay that measures P. falciparum growth and replication within erythrocytes was employed. This assay uses a DNA binding fluorescent dye (SYBR Green) to detect parasite DNA following cell lysis. Because mature erythrocytes lack DNA, only Plasmodium-derived DNA is detected. The P. falciparum line cp250, derived from a malarial isolate from Cambodia, (Mu, J., et al. 2010) was added to the panel of lines, Dd2, HB3, 7G8 and GB4 in this study. Laboratory of Assay Development and Screening Technology [ADST] and NIH Chemical Genomics Center [NCGC] Boston University, Chemistry Department, Center for Chemical Methodology and Library Development [CMLD-BU] NIH National Institute of Allergy and Infectious Diseases [NIAID]
ADST Assay Protocol Summary: The 1536-well SYBR Green viability assay was based on the method of Bennett et al (2004) and described previously in 1536-well format (Yuan J., et al. 2009). For screening 3 ul culture medium was dispensed into 1536 well black clear bottom plates (Aurora Biotechnologies) using a Multidrop Combi (Thermo Fisher Scientific Inc.), 23 nL compounds in DMSO were added by a pin transfer (Cleveland, P.H. and Koutz, P.J, 2005) using a pin tool-based delivery system (Kalypsys), and 5 ul of erythrocytes infected with P. falciparum one of five lines (cp250, Dd2, HB3, 7G8 or GB4, 0.3% parasitemia, 2.5% hematocrit final concentration) were added. The plates were incubated at 37C in a humidified incubator in 5% CO2 for 72 h, and 2 ul lysis buffer (20 mM Tris HCl, 10 mM EDTA, 0.16% saponin, 1.6% triton X, 10X SYBR Green I (supplied as 10,000X final concentration by Invitrogen) was added to each well. The plates were mixed for 25 sec with gentle shaking and incubated overnight at room temperature in the dark. The following morning, fluorescence intensity at 485(14) nm excitation and 535(25) nm emission wavelengths was measured on an EnVision (Perkin Elmer) plate reader. Plate reads were normalized relative to the control inhibitor (0.29 uM artemisinin) and vehicle (DMSO) wells present on each plate and then corrected by an algorithm using vehicle-only control plates at the beginning and end of the compound plate stack. References Shah, S. (2010). The Fever: how malaria has ruled humankind for 500,000 years. New York, Sarah Crichton Books. CDC web site, http://www.cdc.gov/malaria/about/biology/index.html Mu, J., Myers, R.A., Jiang, H., Liu, S., Ricklefs, S., Waisberg, M., Chotivanich, K., Wilairatana, P., Krudsood, S., White, N.J., et Plasmodium falciparum genome-wide scans for positive selection, recombination hot spots and resistance to antimalarial drugs Nature Genetics 2010, 42, pp 268-271 Bennett TN, Paguio, M., Gligorijevic, B., Seudieu, C., Kosar, A. D., Davidson, E., and Roepe, P. D. Novel, rapid, and inexpensive cell-based quantification of antimalarial drug efficacy Antimicrobial Agents Chemother. 2004, 48(5): pp 1807-10 Yuan J, Johnson RL, Huang RL, Wichterman J, Jiang HY, Hayton K, Fidock DA, Wellems TE, Inglese J, Austin CP, Su XZ. […]
A general note: qHTS replaces the single test concentration by a dilution series.
For `Cc1ccc(O[C@@H]2[C@H](O)CO[C@H]2C=CC#Cc2ccc(C(C)(C)C)cc2)cc1`, the Potency entry was “inactive”.
The value for `CC(C)=NOCc1ccc(-c2cn([C@@H]3COC[C@@H]3O)nn2)cc1` was “inactive”; that for `CC(=CC[Si](C)(C)C)CCC=O` was “inactive”.
Next, `C=C[C@@]1(C)CCC=C2C(=O)CCC[C@H]21`: “inactive”; `COC(=O)C=P(c1ccccc1)(c1ccccc1)c1ccccc1`: “inactive”; `CC1=CC[C@@H](C)O[C@@]2(C1)C(=O)Nc1ccccc12`: “inactive”.
Next, `Cc1ccc(S(=O)(=O)OC[C@@H]2CN3[C@H](c4ccc(Br)cc4)[C@H](C)CC[C@H]3C(=O)O2)cc1`: “inactive”.
As to `CCOC(=O)CCN1C(=O)[C@@H]2[C@H]3[C@H](O)[C@H](O)CC(=NO[C@@H]4O[C@H](COC(C)=O)[C@@H](OC(C)=O)[C@H](OC(C)=O)[C@@H]4OC(C)=O)[C@H]3CC[C@H]2C1=O`, the Potency result is “inactive”.
Consider `COc1cccc(CO[C@H]2C=C[C@@H](c3ccccc3)O[C@H]2CBr)c1`, for which the Potency entry was “inactive”.
As for `O=C(NN=C1C[C@@H](O)[C@H](O)[C@H]2[C@@H]3C(=O)N(C4CCCCC4)C(=O)[C@@H]3CC[C@H]12)OCc1ccccc1`, the Potency result was “inactive”.
For `CC(CCC(=O)OC[C@H]1O[C@H](C#Cc2ccccc2)C=C[C@H]1Oc1ccc(C)cc1)=NO[C@@H](C)CN1CCCCc2nc(C)c(C)cc21`, the Potency entry was “inactive”.
In the case of `COC(=O)N1C(c2ccccc2)=Cc2ccccc2C1C1(C(=O)OC)CCCC1=O` (stereo not given), the Potency entry was “inactive”.
Next, `C=CCC(O)(C#Cc1ccccc1)c1ccccc1` (stereo not given): “inactive”; `COC(=O)CC=C[C@@H](C)[C@@H](C=NOC[C@@H](C)[C@H](OCc1ccccc1)C(C)C)NS(=O)(=O)c1ccc(C)cc1`: “inactive”; `C#CCCCON=C1C[C@@H](O)[C@H](O)[C@H]2[C@@H]3C(=O)N(c4ccc(F)cc4F)C(=O)[C@@H]3CC[C@H]12`: “inactive”.
Next, `CCN1C(=NCCc2ccccn2)NC(c2cccc(C(F)(F)F)c2)C(C(=O)OC)=C1C` (stereo not given): 301 nM (active); `C=CCN1C=C2C(=O)C(C)(OC(=O)c3ccco3)C(=O)C(C=C)=C2C=C1C1CC1` (stereo not given): “inactive”; `CCCCC1=CC2=CC(=O)C(C)(O)C(=O)C2=CO1` (stereo not given): “inactive”.
Next, `C=CCCN1C(=O)NC(c2ccccc2)C(C(=O)OC)=C1C` (stereo not given): “inactive”; `CC(C)CON=C1C[C@@H](O)[C@@H](O)[C@@H]2[C@H]3C(=O)N(C4CCCCC4)C(=O)[C@@H]3CC[C@@H]12`: “inactive”; `COC(=O)CC=C1c2ccccc2[C@@H](OC)[C@@H]1C`: “inactive”.
For `C=CCN1c2ccccc2[C@]23CCC(=O)N(CC4CC4)C2=NC(C(=O)OC)=C(C(=O)OC)[C@H]13`, the Potency entry was “inactive”.
Next, `CCCNC(=O)OC[C@H]1O[C@H](CCON=C(C)CCC(=O)OC[C@H]2O[C@H](C#Cc3ccccc3)C=C[C@H]2Oc2ccc(C)cc2)C=C[C@H]1Oc1ccc(OC)cc1`: “inactive”.
The value for `COCCN1C(=O)N(C)C(c2ccccc2)C(C(C)=O)=C1C` (stereo not given) was “inactive”.
`C#CCN1C(=O)[C@]2(O[C@H](C)CC3=CCCC32)c2c(Br)cccc21` (stereo not given in full): the Potency entry was “inactive”.
`COC(=O)[C@@H]1[C@@H](c2cccc(C(F)(F)F)c2)NC(=O)N(Cc2ccccc2)[C@@H]1C`: the Potency entry was “inactive”.
As for `CCOC(=O)OC[C@H]1O[C@H](c2cc(C)cc(C)c2)C=C[C@H]1OC(=O)OCC`, the Potency result is “inactive”.
For the compound `COc1ccc2c(c1)O[C@@H](c1cccc(C(F)(F)F)c1)[C@H](OC(=O)NC1CCCC1)C2=O`, the Potency entry was “inactive”.
The value for `COC(=O)C[C@H]1c2ccccc2C2=C(C[C@@H](C)[C@H]3C(=O)N(c4ccccc4)C(=O)[C@@H]23)N1C(=O)OC` was “inactive”; that for `COc1cc(OC)c([C@@H]2O[C@H](CO)[C@@H](O)[C@H](O)[C@@H]2O)c(OC)c1` was “inactive”.
The value for `CCN(CC)CCCN=C1NC(c2cccc(C(F)(F)F)c2)C(C(=O)OC)=C(C)N1CC` (stereo not given) was “inactive”.
Next, `CC(C)(C)OC(=O)NCCCC1=CC2=CC(=O)C(C)(O)C(=O)C2=CO1` (stereo not given): “inactive”.
Consider `CC(=O)c1ccc(OCc2ccccc2)c(C)c1O`, for which the Potency result is “inactive”.
Take `CCCCCCCc1cc2ccccc2c2c(C(=O)OC)cc(C(=O)OC)n12`: the Potency entry was “inactive”.
Regarding `CC1(OC(=O)C2CCCC2)C(=O)C=C2C=C(c3ccsc3)N(C(CO)CO)C=C2C1=O` (stereo not given), the Potency result is “inactive”.
The value for `COC(=O)C1=C(C(=O)OC)[C@@H]2N(C)c3ccccc3[C@@]23C[C@@H](C(=O)OC)N(C(=O)Nc2cccc(C#N)c2)C3=N1` was “inactive”; that for `CC(C)=CCN1C(=O)[C@]2(OCCC=C[C@H]2C)c2c(Br)cccc21` was “inactive”.
In the case of `COC(=O)CC1=CO[C@@H](O)[C@@H]2C(CO)=CC[C@@H]12`, the Potency result is “inactive”.
As for `C[C@@H]1CC2=CCCC2[C@]2(O1)C(=O)Nc1cccc(Br)c12` (stereo not given in full), the Potency result was “inactive”.
Next, `CC(=O)OC[C@H]1O[C@@H](ON=C[C@@H](C)[C@H](OCc2ccccc2)C(C)C)[C@@H](OC(C)=O)[C@@H](OC(C)=O)[C@@H]1OC(C)=O`: “inactive”.
